Test [1] is described as follows: resazurin metabolic signal in HepG2 cells – cell-based, resazurin fluorescence, 24 h, PK04 Diversity Set, profiling panel (AID 1172). Also: test concentration not given here. The note with it: HepG2 viability, higher = more signal. A general note: The colour change of resazurin is a common sign of viable cells or microbes.
Test [2] is described as follows: budding yeast growth changes without added modifier – OD600, strain BY4716, 24 h, basal condition, primary screen (AID 1173). Particulars: S. cerevisiae BY4716 growth, OD600, 24 h; higher = more signal, called active from +8 up or from −8 down.
A short description of test [3]: viability profiling in MM1S myeloma cells – cell-based, resazurin fluorescence, basal, 24 h, PK04 Diversity Set, profiling panel (AID 1174).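 Also: MM1S multiple myeloma cell line; test concentration not given here.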 Particulars: higher = more signal, called active from +8 up or from −8 down.
Test [4] has as its target Dihydroorotate dehydrogenase (quinone), mitochondrial (Plasmodium falciparum (isolate 3D7)) (UniProt Q08210). Put plainly: inhibition of P. falciparum DHODH – biochemical, C-terminal His tag, absorbance 600 nm, primary screen (AID 1175).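 Also: recombinant parasite enzyme with a five histidine tag at its C terminus; test concentration not given here.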 Particulars: PfDHODH enzyme, DCIP absorbance 600 nm; higher = more signal, called active from +8 up or from −8 down.
Test [5] can be described thus: inhibition of PAO1 biofilm formation – strain PAO1, LB-PBS medium, absorbance 600 nm, primary screen (AID 1176). Also: test concentration not given here. The note with it: P. aeruginosa PAO1 growth/biofilm, A600, 12 h; higher = more signal.
The nature of test [6]: growth modulation of vineyard yeast isolate – strain RM11-1a, OD600, basal, 24 h, primary screen (AID 1177).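 Also: cultures grown under basal conditions with no added stressor; test concentration not given here.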 Particulars: S. cerevisiae RM11-1a growth, OD600, 24 h; higher = more signal, called active from +8 up or from −8 down.
Test [7] is described as follows: growth of efflux-deficient E. coli DRC39 – strain DRC39, OD650, 24 h, E. coli filamentation inducers, primary screen (AID 1178).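 Also: growth measured as culture turbidity by optical density at 650 nm; test concentration not given here.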 The note with it: E. coli DRC39 acrAB, higher = more signal, called active from +8 up or from −8 down.
The nature of test [8]: growth of efflux-deficient E. coli DRC39 – strain DRC39, OD650, 48 h, E. coli filamentation inducers, primary screen (AID 1179).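 Also: screen aims at cell division blockers that make cells filament.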 Particulars: E. coli DRC39 delta-acrAB growth, higher = more signal, called active from +8 up or from −8 down.
Test [9] in a line: viability profiling in RPMI8226 myeloma cells – cell-based, resazurin fluorescence, basal, 24 h, PK04 Diversity Set, profiling panel (AID 1180).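 Also: RPMI8826 multiple myeloma cell line at 5000 cells per well; test concentration not given here.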 Particulars: higher = more signal.
For test [10], the target named is E3 ubiquitin-protein ligase XIAP (Homo sapiens) (UniProt P98170). Nature of the test: small molecules binding XIAP protein – biophysical, small-molecule microarray, fluorescence 635 nm, primary screen (AID 1181).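 Also: score merges 667 nm emission and signal to noise over triplicate slides.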 The note with it: higher = more signal.

Calls of active or inactive are those of the source. Unless noted, no rule for the calls is given here.

Chain of E3 ubiquitin-protein ligase XIAP (Homo sapiens) (P98170 whole entry, looked up): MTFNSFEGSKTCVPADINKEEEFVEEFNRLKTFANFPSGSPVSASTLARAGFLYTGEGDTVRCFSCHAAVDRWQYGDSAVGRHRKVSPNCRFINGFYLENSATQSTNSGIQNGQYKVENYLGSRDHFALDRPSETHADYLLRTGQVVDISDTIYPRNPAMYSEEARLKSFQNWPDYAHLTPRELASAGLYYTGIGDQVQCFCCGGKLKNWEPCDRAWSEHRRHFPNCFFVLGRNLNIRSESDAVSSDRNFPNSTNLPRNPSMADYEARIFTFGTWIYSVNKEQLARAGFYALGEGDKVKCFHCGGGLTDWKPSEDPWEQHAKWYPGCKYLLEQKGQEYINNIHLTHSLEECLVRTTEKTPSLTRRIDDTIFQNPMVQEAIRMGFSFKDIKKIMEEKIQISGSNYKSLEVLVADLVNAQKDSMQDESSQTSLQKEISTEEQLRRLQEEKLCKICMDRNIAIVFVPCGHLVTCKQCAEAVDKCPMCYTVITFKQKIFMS
Chain of Dihydroorotate dehydrogenase (quinone), mitochondrial (Plasmodium falciparum (isolate 3D7)) (Q08210 whole entry, looked up): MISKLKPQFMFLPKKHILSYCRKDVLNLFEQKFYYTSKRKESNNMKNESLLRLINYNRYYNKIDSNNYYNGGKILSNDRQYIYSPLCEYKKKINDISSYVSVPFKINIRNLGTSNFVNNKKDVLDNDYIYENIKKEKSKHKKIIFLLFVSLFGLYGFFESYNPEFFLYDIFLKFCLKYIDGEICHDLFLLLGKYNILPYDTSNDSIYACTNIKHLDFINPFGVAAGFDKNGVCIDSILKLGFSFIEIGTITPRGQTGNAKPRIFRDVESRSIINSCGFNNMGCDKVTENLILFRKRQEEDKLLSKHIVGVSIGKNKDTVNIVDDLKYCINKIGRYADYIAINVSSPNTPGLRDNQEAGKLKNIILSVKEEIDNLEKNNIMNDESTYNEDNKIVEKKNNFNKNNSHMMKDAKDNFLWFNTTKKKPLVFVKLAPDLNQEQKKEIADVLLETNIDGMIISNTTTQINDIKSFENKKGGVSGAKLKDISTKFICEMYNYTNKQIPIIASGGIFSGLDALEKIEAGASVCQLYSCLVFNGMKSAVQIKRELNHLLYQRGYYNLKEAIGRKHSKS

As for `CCOC(=O)[C@H]1[C@@H]2C(=O)N3CCC[C@H]3[C@H](O[Si](C(C)C)(C(C)C)C(C)C)[C@H]2C=C2CCN(S(=O)(=O)c3ccc(C)cc3)C[C@H]21`, the z-score is -1.01 in test [1]; 0.212 (inactive) in [2]; -1.84 (inactive) in test [3]; 0.318 (inactive) in test [5]; -0.598 (inactive) in test [6]; -0.146 (inactive) in test [7]. The z-score in test [8] was -0.641 (inactive); in test [9], -3.37. Further, the results for the composite z-score in [4] and in test [10] were -0.627 (inactive) and -0.148, respectively.

Regarding `O=C1C2C=CC(C(O)c3ccc(F)cc3)N(n3cnnc3)C2C(=O)N1Cc1ccccc1` (stereo not given), the z-score was -1.05 in [1]; 0.885 (inactive) in test [2]; -0.794 (inactive) in test [3]; -0.128 (inactive) in test [5]; -0.592 (inactive) in [6]; -0.352 (inactive) in [7]. For the same molecule, the values for the z-score in test [8] and in test [9] were -0.434 (inactive) and -1.47, respectively. The composite z-score in test [4] is -0.188 (inactive); in test [10], -0.145.

For `NC(=O)NCC#Cc1ccc2c(c1)[C@]1(C(=O)N2)[C@H](C(=O)O)[C@H]2C(=O)O[C@H](c3ccccc3)[C@H](c3ccccc3)N2[C@@H]1c1ccc(OCCO)cc1`, the z-score in test [1] is 0.626; in test [2], 0.0086 (inactive); in test [3], 0.557 (inactive); in test [5], 0.545 (inactive); in test [6] it was -0.285 (inactive); in test [7], -0.0444 (inactive). The results for the z-score in test [8] and in test [9] were -0.721 (inactive) and 0.547, respectively. Further, the composite z-score in test [4] was -0.932 (inactive); in [10] it was 0.361.

For the molecule `CC1CC/C=C\[C@H]2OC34C=CCN(c5ccc(Cl)cc5)C(=O)[C@H]3N(CCCCCO)C(=O)[C@]4(C)C2C(=O)O1` (stereo not given in full), the z-score in test [1] was -0.773; in test [2] it was 0.0314 (inactive); in test [3] it was 0.421 (inactive); in test [5], -0.801 (inactive); in test [6], 0.0329 (inactive); in [7] it was -0.113 (inactive). The z-score in test [8] is 0.227 (inactive); in test [9], 0.0738. In addition, the composite z-score in test [4] is 1.22 (inactive); in [10] it was 0.102.

As to `O[C@@H](Cc1ccccc1)[C@@H](/C=C/C1CC1)N(CC#Cc1ccccc1)Cc1cccc(Cl)c1`, the z-score in test [1] was 2.5; in test [2] it was 0.465 (inactive); in test [3] it was 1.61 (inactive); in [5], -0.131 (inactive); in [6], 0.438 (inactive); in test [7], 0.839 (inactive). The values for the z-score in [8] and in test [9] were 1.01 (inactive) and 2.06, respectively. Also, the composite z-score was -0.312 (inactive) in test [4] and -0.0931 in test [10].

As for `O=C1O[C@@H](c2ccccc2)[C@@H](c2ccccc2)N2[C@@H](c3ccc(O)cc3)[C@]3(C(=O)Nc4ccc(C#CC5=CCCCC5)cc43)[C@@H](C(=O)NC[C@H](O)c3ccccc3)[C@H]12`, the z-score in [1] was -0.705; in test [2] it was -0.593 (inactive); in test [3] it was -3.09 (inactive); in [5], 1.6 (inactive); in test [6] it was 2.43 (inactive); in [7], 0.0087 (inactive). Besides, the z-score was 0.939 (inactive) in test [8] and -6.69 in test [9]. Also, the composite z-score was -0.609 (inactive) in [4] and -0.0397 in test [10].

On to `CCCCCCc1nc(C2CC2)cc2c1[Si](C(C)C)(C(C)C)OC2`, for which the z-score in [1] is -0.621; in [2], 0.436 (inactive); in test [3], 0.0766 (inactive); in [5] it was -0.227 (inactive); in [6], -0.431 (inactive); in test [7], -0.423 (inactive). The z-score in [8] was -0.606 (inactive); in test [9], -0.584. Further, the composite z-score is -2.54 (inactive) in test [4] and -0.206 in test [10].

Take `COc1ccc([Si](C)(C)[C@H]2[C@H](CCO)O[C@@]3(C(=O)N(Cc4cccc(N5C(=O)COc6ccccc65)c4)c4ccccc43)[C@@H]2C)cc1`: the z-score is -2.46 in test [1]; 0.422 (inactive) in [2]; -3.44 (inactive) in test [3]; 2.44 (inactive) in [5]; 4.14 (inactive) in test [6]; 2.23 (inactive) in test [7]. Also, the z-score was 1.92 (inactive) in test [8] and -4.91 in test [9]. Also, the composite z-score is 0.858 (inactive) in test [4] and -0.132 in test [10].

For `CCC(CC)C(O)C1C=CC2C(=O)N(c3ccccc3)C(=O)C2N1Nc1ccc(C(C)C)cc1` (stereo not given), the z-score is -1.35 in [1]; -0.129 (inactive) in test [2]; -0.636 (inactive) in [3]; 0.89 (inactive) in test [5]; 1.27 (inactive) in [6]; -0.171 (inactive) in test [7]. In addition, the z-score is -0.297 (inactive) in test [8] and -0.0095 in test [9]. In addition, the values for the composite z-score in test [4] and in [10] were 0.851 (inactive) and 0.159, respectively.

For `NC(N)=NCCCn1cc(CNC(=O)[C@@H](N)Cc2ccccc2)nn1`, the z-score was -0.686 in test [1]; -0.85 (inactive) in test [2]; -0.433 (inactive) in [3]; -0.264 (inactive) in test [5]; -0.297 (inactive) in test [6]; 0.19 (inactive) in [7]. The values for the z-score in test [8] and in test [9] were -0.0439 (inactive) and -0.68, respectively. Moreover, the composite z-score in [4] is -2.75 (inactive); in [10] it was 0.012.

`Cc1ccc(S[C@]2(C(=O)NCCCN(C)C)CC(=O)N(C3CCCCC3)[C@@H]2c2ccc(CO)cc2)cc1`: the z-score in test [1] is -0.0347; in [2], 0.0406 (inactive); in [3], 0.118 (inactive); in test [5], 0.236 (inactive); in test [6] it was 1.21 (inactive); in test [7] it was 0.425 (inactive). In addition, the z-score in test [8] was 0.509 (inactive); in test [9] it was -0.0763. In addition, the composite z-score in test [4] is 0.193 (inactive); in test [10] it was -0.0374.

Take `O=C1C=C(c2ccccc2)C(=O)c2ccc([C@H]3Oc4ccccc4S(=O)(=O)N4CCC[C@@H]34)cc21`: the z-score in [1] was -0.337; in test [2], -18.1 (active); in test [3], -8.07 (active); in [5] it was 0.649 (inactive); in test [6] it was -0.801 (inactive); in test [7], 1.81 (inactive). The z-score was 0.587 (inactive) in [8] and -5.86 in [9]. For the same molecule, the figures for the composite z-score in test [4] and in [10] were -5.82 (inactive) and -0.31, respectively.

As to `O=C(CS)NCCCCCNC(=O)[C@@H]1C[C@@H]2C(=O)N3CCC[C@H]3C(=O)N2[C@@H]1c1cccc(OCCO)c1`, the z-score in test [1] was -0.514; in test [2] it was 0.196 (inactive); in [3] it was -0.374 (inactive); in [5] it was 0.711 (inactive); in test [6] it was 0.119 (inactive); in test [7], -0.277 (inactive). Moreover, the z-score in [8] was -0.141 (inactive); in test [9], -0.664. For the same molecule, the composite z-score in [4] was -1.8 (inactive); in test [10] it was 0.122.

Values taken from PubChem BioAssay.
